Measurements reported in PubChem BioAssay AID651650 (Sanford-Burnham Center for Chemical Genomics, 2012).

These compounds were tested against Neuropilin-1 (Homo sapiens) (UniProt O14786) (assay: NRP-1 b1b2 CendR peptide binding inhibitors, dose response, biochemical, FP and AlphaScreen panel (AID 651650)). Settings: NRP-1 b1b2 / RPARPAR peptide binding, FP or AlphaScreen; run 1, at 100 µM (top of the series).
Chain of Neuropilin-1 (Homo sapiens) (O14786 whole entry, looked up): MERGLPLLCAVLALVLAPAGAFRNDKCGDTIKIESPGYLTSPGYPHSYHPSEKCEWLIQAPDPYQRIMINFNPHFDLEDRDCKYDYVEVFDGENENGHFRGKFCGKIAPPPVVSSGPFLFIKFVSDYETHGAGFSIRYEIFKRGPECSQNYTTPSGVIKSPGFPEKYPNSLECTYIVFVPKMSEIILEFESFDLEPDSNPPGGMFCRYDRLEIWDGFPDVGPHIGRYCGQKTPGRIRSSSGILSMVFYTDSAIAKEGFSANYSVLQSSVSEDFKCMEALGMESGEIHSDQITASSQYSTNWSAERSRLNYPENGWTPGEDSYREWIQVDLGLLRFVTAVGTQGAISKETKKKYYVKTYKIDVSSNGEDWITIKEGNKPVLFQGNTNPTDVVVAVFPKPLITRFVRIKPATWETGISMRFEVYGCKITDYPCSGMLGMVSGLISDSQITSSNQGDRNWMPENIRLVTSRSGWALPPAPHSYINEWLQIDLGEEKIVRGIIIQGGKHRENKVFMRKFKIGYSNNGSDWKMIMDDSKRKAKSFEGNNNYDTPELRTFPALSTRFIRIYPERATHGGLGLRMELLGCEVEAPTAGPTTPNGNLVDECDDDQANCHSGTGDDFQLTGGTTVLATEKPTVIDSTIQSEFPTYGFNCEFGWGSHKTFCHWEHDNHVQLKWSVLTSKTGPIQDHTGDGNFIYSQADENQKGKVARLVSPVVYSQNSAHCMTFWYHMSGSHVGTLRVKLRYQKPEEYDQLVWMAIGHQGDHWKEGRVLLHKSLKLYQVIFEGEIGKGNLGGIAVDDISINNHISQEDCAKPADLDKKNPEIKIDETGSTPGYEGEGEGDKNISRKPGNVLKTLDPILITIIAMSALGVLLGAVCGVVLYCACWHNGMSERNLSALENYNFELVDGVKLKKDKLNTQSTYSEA

Structure (SMILES) | inhibition [%]
C/C(=N\NC(=O)c1cc(O)ccc1O)c1cccc(NC(=O)c2cccc(Cl)c2)c1 | 27.7
Cc1cc(NC(=O)CCC(=O)NNC(=O)c2ccc(C(C)(C)C)cc2)no1 | 102
Cc1cc(C)n2c(SCC(=O)Nc3cccc(S(N)(=O)=O)c3)nnc2n1 | -5.38
COC(=O)CCCC1=CC2=CC(=O)C(C)(OC(=O)c3cccs3)C(=O)C2=CN1CCCCO (stereo not drawn) | 38.6
CSCCC(NC(=O)c1ccc(Cl)cc1Cl)C(=O)NCC(c1cccs1)N(C)C (stereo not drawn) | 31.9
Cc1ccc(C(=O)Nc2ccccc2-c2ccccc2)cc1S(=O)(=O)Nc1ccccc1 | 32.1
O=C(Nc1ccccc1N1CCOCC1)c1ccc(N2CCCC2=O)cc1 | 46.3
Cc1ccc(NC(=S)N2CCN(Cc3ccccc3)CC2)cc1 | -7.69
COc1cccc(OCCNC(=O)Nc2cc(F)c(F)cc2Cl)c1 | 54.1
CNC(=O)NC(=O)C(C)OC(=O)c1c(C)noc1C (stereo not drawn) | 49.1
COc1ccc(/C=N/NC(=O)c2cc(C(C)(C)C)[nH]n2)cc1COc1ccc(F)cc1F | 26
CN(C)CCn1c(=O)n(-c2ccc(F)cc2)c(=O)c2c3c(sc21)CCCCC3 | 77.8
O=C(O)CSc1nnc(-c2ccc(Cl)cc2Cl)n1-c1ccc(Cl)cc1 | 74.1
Cc1cccc(-c2noc(CSc3ccccc3)n2)c1 | 0.214
CN(C)CCOC(c1ccc(Cl)cc1)c1ccccn1 (stereo not drawn) | 32
N=C1C(=O)OCC1c1cc(Cl)ccc1NC(=O)Nc1ccccc1 (stereo not drawn) | 47.4
Cc1onc(-c2ccccc2)c1C(=O)Nc1c(C)n(C)n(-c2ccccc2)c1=O | 28.1
CCc1ccc(OC(=O)CN2C(=O)c3ccccc3C2=O)cc1 | 76.9
O=C(O)c1ccc(C(=O)Nc2cccc3ccccc23)c(C(=O)O)c1 | 76.6

Structure (SMILES) | inhibition [%]
NC(=O)C(c1ccc(Cl)cc1Cl)c1ncc(C(F)(F)F)cc1Cl (stereo not drawn) | 88.6
FC(F)(F)c1cc(C(F)(F)F)c2ccc(Oc3ccccc3)nc2n1 | 22.5
Cc1cccc(C)c1Nc1nnc(SCC(=O)Nc2cc(S(=O)(=O)N3CCCCC3)ccc2Cl)s1 | -15.9
CCC(=O)Nc1nc2nc(-c3ccccc3)cc(-c3ccccc3)n2n1 | 37.2
c1ccc2c3n(nc2c1)CCCO3 | 27.6
COc1cccc(N2[C@@H](CC(C)=O)c3ccc(/C=C/C(C)=O)cc3S2(=O)=O)c1 | 10.9
CC(=O)Nc1ccc(NC(=O)C2CC(=O)N=C(N)S2)cc1 (stereo not drawn) | 95.5
CC1(C)c2ccccc2C(=O)c2ccccc21 | -7.21
COc1cccc(C(=O)N2N=C(c3ccccc3)CC2(O)C(F)(F)F)c1 (stereo not drawn) | 35.9
C=C1CCN([C@@H](CC(C)C)C(=O)NCc2ccccc2)S(=O)(=O)c2ccccc21 | 12.9
O=c1oc(Nc2ccccc2F)nc2ccccc12 | 25.1
O=C(O)C1CCN(C(=O)c2ccc(Cl)cc2)CC1 | 32
COc1c2ccc(C(=O)NCc3cc(C(F)(F)F)cc(C(F)(F)F)c3)cc2nn1C | 38.2
CNc1nc(-c2ccc3c(c2)CCN3C(=O)c2ccccc2F)cs1 | 14.5
Cc1ccccc1Oc1ccc2c(c1)[C@@H]1C[C@H](N(C)C(=O)Nc3cc(Cl)cc(Cl)c3)[C@H]([C@H](C)O)C(=O)N1CC2 | 97.5
COc1ccc(C(C(=O)NC(C)(C)C)N(C(=O)CCC(=O)Nc2cc(C)on2)c2c(C)cccc2C)cc1 (stereo not drawn) | 42.7
CN(C(=O)COC(=O)c1nc(-c2ccccc2)n(-c2ccccc2)n1)C1CCS(=O)(=O)C1 (stereo not drawn) | -0.283
NS(=O)(=O)c1cccnc1Nc1cccc(Cl)c1Cl | 14.4
COc1ccc(NC(=O)C(C)Sc2ccccc2)cc1 (stereo not drawn) | 13.5
